Our source for the Inhibition values is ChEMBL document CHEMBL4513146, “CO-ADD screening of Karazin Kharkiv National University (Ukraine) compounds”.

One assay deals with Staphylococcus aureus. The following applies: Concentration 32 ug.mL-1;; ASSAY_TEST Inhibition of Bacterial Growth; detection method Absorption (OD600); MEDIA CAMHB; plate type 384well; NBS; CORNING #3640; time 18 hr.
In a further assay the test system is Escherichia coli. Particulars: Concentration 32 ug.mL-1;; ASSAY_TEST Inhibition of Bacterial Growth; detection method Absorption (OD600); MEDIA CAMHB; plate type 384well; NBS; CORNING #3640; time 18 hr.

Results with a measured potency or affinity are listed apart.

Take `CC(=O)c1ccc(N2CCN(C(=O)CCc3nnc4c5cc(-c6ccccc6)nn5ccn34)CC2)cc1`: the figures for the Inhibition with Staphylococcus aureus and with Escherichia coli were 11.68% and 2.66%, respectively.
The matching figures for `CCOC(=O)c1ccccc1NC(=O)Cn1nc2c(Oc3ccc(C)cc3)nccn2c1=O`: -14.8% and -17.92%.
Take `CCOc1ccc(-n2ccn3c(SCC(=O)c4ccc(OC)c(OC)c4)nnc3c2=O)cc1`: the Inhibition (as a rule, the drop in the measured response relative to a control, in per cent) stood at 21.02% with Staphylococcus aureus and 1.32% in the assay with Escherichia coli.
For `CCOC(=O)c1ccc(NC(=O)Cn2nc3ccc(C(=O)Nc4cccc(C)c4)cn3c2=O)cc1`, the Inhibition in the assay on Staphylococcus aureus was 1.34%; in the assay with Escherichia coli it was -4.77%.
As for `COC(=O)c1ccccc1NC(=O)Cn1nc2c(Oc3ccccc3C)nccn2c1=O`, the Inhibition is recorded as 4.43% in the assay on Staphylococcus aureus and -5.27% in the assay with Escherichia coli.
For the molecule `COc1ccc(NC(=O)Cn2nc3ccc(SC(C)C)nn3c2=O)cc1OC`, the Inhibition was -2.31% in the assay with Staphylococcus aureus and 0.47% in the assay with Escherichia coli.
Turning to `CCOC(=O)C1CCCN(C(=O)Cn2nc3n(CC(C)C)c(=O)c4sccc4n3c2=O)C1` (centres undefined), the values for the Inhibition in the assay with Staphylococcus aureus and in the assay with Escherichia coli were -2.49% and -6.05%, respectively.
As for `CCc1ccc(N(Cc2cccc(F)c2)S(=O)(=O)c2cccn3c(CC)nnc23)cc1`, the Inhibition in the assay with Staphylococcus aureus was 13.65%; with Escherichia coli, -0.18%.
For `Cc1ccc(-c2ccc3nn(Cc4cccc(Cl)c4)c(=O)n3n2)cc1C` the same measures were 8.16% and -3.9%.
Regarding `CCOc1ccc(-n2ccn3c(SC(C)C(=O)Nc4ccc5c(c4)OCCO5)nnc3c2=O)cc1` (centres undefined), the Inhibition with Staphylococcus aureus came to 14.02%; in the assay on Escherichia coli, 0.39%.
Take `CCCCN(CC)C(=O)CSc1nnc2c(=O)n(Cc3ccccc3F)ccn12`: the Inhibition in the assay on Staphylococcus aureus is listed as 1.71%; with Escherichia coli it was -7.34%.
For `CCc1nnc2c(S(=O)(=O)N(Cc3cccc(F)c3)c3ccc(C)c(C)c3)cccn12`, the Inhibition in the assay with Staphylococcus aureus amounted to 17.57%; in the assay with Escherichia coli, 2.28%.
In the case of `CCc1ccc(N(Cc2ccccc2F)S(=O)(=O)c2cccn3c(C)nnc23)cc1`, the Inhibition in the assay with Staphylococcus aureus was 15.67%; in the assay with Escherichia coli it was -1.05%.
With `COc1ccc(NC(=O)c2ccc3nn(CC(=O)Nc4ccccc4C(F)(F)F)c(=O)n3c2)cc1`, the values for the Inhibition in the assay with Staphylococcus aureus and in the assay on Escherichia coli were 9.89% and -3.73%, respectively.
In the case of `Cc1ccc(Cn2c(=O)c3ccccc3n3c(=O)n(CC(=O)Nc4ccc5c(c4)OCCO5)nc23)cc1`, the values for the Inhibition in the assay with Staphylococcus aureus and in the assay with Escherichia coli were 6.52% and 1.04%, respectively.
For `CN(C(=O)Cn1nc2n(Cc3cccs3)c(=O)c3sccc3n2c1=O)c1ccccc1` the same measures were -14.76% and -16.81%.
With `O=c1n(Cc2cccc(C(F)(F)F)c2)nc2c(S(=O)(=O)N3CCCCC3)cccn12`, the Inhibition with Staphylococcus aureus is reported as 4.93%; in the assay on Escherichia coli, -3.78%.
As to `Cc1nnc2c(=O)n(CC(=O)Nc3ccccc3F)c3ccccc3n12`, the results for the Inhibition in the assay with Staphylococcus aureus and in the assay with Escherichia coli were -11.2% and 1.77%, respectively.
For `COc1cc(NC(=O)Cn2nc3ccc(-c4ccc(Cl)cc4)nn3c2=O)cc(OC)c1` the same measures were -2.47% and -10.38%.
`Cc1ccc(Sc2nccn3c(=O)n(CC(=O)Nc4c(C)cc(C)cc4C)nc23)c(C)c1`: the Inhibition in the assay on Staphylococcus aureus came out at 17.35%; in the assay on Escherichia coli, 1.82%.
With `O=C(Cn1nc2c(SCc3ccccc3)nccn2c1=O)NCc1ccccc1`, the Inhibition was -16.25% in the assay with Staphylococcus aureus and -19.33% in the assay on Escherichia coli.
For the molecule `Cc1ccc(C)c(-c2cc3c4nnc(CCC(=O)NCCc5ccc(Cl)cc5)n4ccn3n2)c1`, the figures for the Inhibition with Staphylococcus aureus and in the assay on Escherichia coli were 5.83% and 3.02%, respectively.
The matching figures for `CCOc1ccc(-n2ccn3c(SCC(=O)c4ccc(F)cc4)nnc3c2=O)cc1`: 21.72% and 2.02%.
For the molecule `CCCCc1ccc(NC(=O)Cn2nc3c(Sc4ccccc4CC)nccn3c2=O)cc1`, the Inhibition is given as -7.41% in the assay on Staphylococcus aureus and -10.67% with Escherichia coli.
On to `COc1cccc(-n2ccn3c(SCC(=O)c4ccc(C)cc4C)nnc3c2=O)c1`, for which the Inhibition with Staphylococcus aureus was 12.17%; in the assay on Escherichia coli, -2.43%.
For `CC(C)c1ccc(CNC(=O)CCc2nnc3c(N4CCCCC4)nc4ccccc4n23)cc1`, the Inhibition in the assay on Staphylococcus aureus is recorded as 3.73%; in the assay with Escherichia coli, -5.19%.
Take `COC(=O)c1ccc(NC(=O)Cn2nc3c4cc(-c5ccc(F)cc5)nn4ccn3c2=O)cc1`: the figures for the Inhibition in the assay with Staphylococcus aureus and with Escherichia coli were -6.17% and 3.19%, respectively.
For `Cc1ccc(NC(=O)Cn2c(=O)c3nnc(C(C)C)n3c3ccccc32)cc1F`, the Inhibition came to 13.81% with Staphylococcus aureus and 1.95% with Escherichia coli.
Regarding `O=C(Cn1nc2ccc(C(=O)NCc3ccccc3)cn2c1=O)Nc1ccc(Br)cc1`, the Inhibition in the assay with Staphylococcus aureus is on record as 3.47%; in the assay with Escherichia coli, -7.68%.
For `COC(=O)c1ccc(NC(=O)Cn2nc3c(Oc4cccc(OC)c4)nccn3c2=O)cc1` the same measures were 10.83% and -2.01%.
Turning to `Cc1ccccc1N1CCN(c2nccn3c(=O)n(CC(=O)NCc4cc(F)cc(F)c4)nc23)CC1`, the Inhibition with Staphylococcus aureus was 9.65%; with Escherichia coli, -0.75%.
For `CCc1ccc(NC(=O)Cn2nc3n(Cc4cccs4)c(=O)c4sccc4n3c2=O)cc1`, the Inhibition in the assay with Staphylococcus aureus is -0.38%; with Escherichia coli, 5.1%.
